# Assay results as given in PubChem BioAssay (Tox21).
# Inconclusive results are not listed. Where a call stands in place of a potency, no number is given. Active and inactive are the calls of the source. Unless noted, calls come from the whole dose curve; as a rule, active = well fitted curve in the direction sought with a large enough effect in the repeat runs; inconclusive = weak or mixed curves; inactive = no such curve, though single readings can be large; an effect the other way counts as inactive or inconclusive.
# Columns and labels:
# [1] = qHTS assay to identify aromatase inhibitors - cell viability counter screen (AID 743084);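 note: cells stimulated with testosterone during compound exposure; nearly all actives have a fitted effect of over 55% in size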; note: potency is the fitted concentration of half-maximal effect
# [2] = target: Aryl hydrocarbon receptor (Homo sapiens) (UniProt P35869); test: qHTS assay to identify small molecule that activate the aryl hydrocarbon receptor (AhR) signaling pathway (AID 743085); note: nearly all actives have a fitted effect of over 15% in size; note: potency is the fitted concentration of half-maximal effect;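 for activation: HG2L7.5c1 human HepG2 liver cells with stably integrated DRE-driven firefly reporter; series mostly up to about 70 µM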
# Chain of Aryl hydrocarbon receptor (Homo sapiens) (P35869 whole entry, looked up): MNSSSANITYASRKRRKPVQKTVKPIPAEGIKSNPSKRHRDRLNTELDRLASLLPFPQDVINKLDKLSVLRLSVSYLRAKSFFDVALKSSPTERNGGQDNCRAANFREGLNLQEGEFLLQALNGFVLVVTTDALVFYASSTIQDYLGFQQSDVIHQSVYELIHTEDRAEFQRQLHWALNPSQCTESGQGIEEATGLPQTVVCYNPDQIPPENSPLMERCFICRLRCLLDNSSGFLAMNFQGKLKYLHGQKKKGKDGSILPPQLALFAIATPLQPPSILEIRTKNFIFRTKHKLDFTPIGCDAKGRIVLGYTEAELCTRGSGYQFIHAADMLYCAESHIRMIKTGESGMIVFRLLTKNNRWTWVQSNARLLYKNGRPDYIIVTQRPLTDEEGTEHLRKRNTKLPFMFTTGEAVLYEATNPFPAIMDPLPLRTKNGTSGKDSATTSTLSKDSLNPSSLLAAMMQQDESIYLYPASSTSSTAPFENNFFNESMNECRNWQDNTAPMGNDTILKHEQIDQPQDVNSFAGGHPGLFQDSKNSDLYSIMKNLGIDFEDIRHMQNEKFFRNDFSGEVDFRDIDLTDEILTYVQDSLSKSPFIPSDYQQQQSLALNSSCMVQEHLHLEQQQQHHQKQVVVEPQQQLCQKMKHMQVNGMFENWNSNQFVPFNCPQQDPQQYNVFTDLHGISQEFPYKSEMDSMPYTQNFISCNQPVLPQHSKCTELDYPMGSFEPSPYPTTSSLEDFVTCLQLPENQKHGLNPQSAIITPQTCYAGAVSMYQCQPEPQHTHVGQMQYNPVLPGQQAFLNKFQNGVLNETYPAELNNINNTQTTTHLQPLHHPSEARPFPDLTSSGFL
# Outline: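 HepG2 cells (HG2L7.5c1) stably carrying a firefly luciferase reporter driven by 20 dioxin responsive elements were exposed to compound for 24 h at 37C after a 5 h settling period; luminescence rise (ONE-Glo) indicated activation.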
# [3] = qHTS assay to identify small molecule that activate the aryl hydrocarbon receptor (AhR) signaling pathway - cell viability counter screen (AID 743086); note: nearly all actives have a fitted effect of over 45% in size; note: potency is the fitted concentration of half-maximal effect
# Outline: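 Cytotoxicity counter screen: CellTiter-Fluor signal (30 min, 37 C) in 4000 HepG2 cells/well carrying the DRE-luciferase reporter, following 24 h compound exposure at 37 C.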
# [4] = target: Peroxisome proliferator-activated receptor gamma (Homo sapiens) (UniProt P37231); test: qHTS assay to identify small molecule agonists of the peroxisome proliferator-activated receptor gamma (PPARg) signaling pathway (AID 743094; active = well fitted activation curve with a large enough effect in the signal ratio in the repeat runs, not every such curve was filed as active; the % refers to the signal ratio)
# Chain of Peroxisome proliferator-activated receptor gamma (Homo sapiens) (P37231 whole entry, looked up): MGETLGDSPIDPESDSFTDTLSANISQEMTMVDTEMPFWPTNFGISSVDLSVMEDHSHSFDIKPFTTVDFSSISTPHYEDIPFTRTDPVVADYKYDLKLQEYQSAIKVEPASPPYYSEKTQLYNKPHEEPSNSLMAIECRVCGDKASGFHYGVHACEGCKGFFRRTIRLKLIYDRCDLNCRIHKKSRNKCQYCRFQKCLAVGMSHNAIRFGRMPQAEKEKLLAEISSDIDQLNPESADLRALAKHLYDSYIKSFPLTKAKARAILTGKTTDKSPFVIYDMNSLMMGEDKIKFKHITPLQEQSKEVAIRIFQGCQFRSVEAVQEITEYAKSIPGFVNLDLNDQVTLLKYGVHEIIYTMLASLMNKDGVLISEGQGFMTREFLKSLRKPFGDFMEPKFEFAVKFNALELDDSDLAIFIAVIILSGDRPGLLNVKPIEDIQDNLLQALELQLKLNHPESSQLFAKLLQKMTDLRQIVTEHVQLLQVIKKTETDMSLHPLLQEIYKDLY
# Outline: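 Beta-lactamase FRET fluorescence was the read-out after a 1 h room-temperature substrate step, following 17 h compound treatment at 37C of HEK293H cells expressing a UAS-driven bla reporter responsive to PPARg.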
# [5] = qHTS assay to identify small molecule antagonists of the peroxisome proliferator-activated receptor gamma (PPARg) signaling pathway - cell viability counter screen (AID 743194); note: nearly all actives have a fitted effect of over 55% in size
# Outline: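 Viability was measured as CellTiter-Glo luminescence in GeneBLAzer PPARg UAS-bla HEK293H cells. These cells had been exposed 17 h at 37 C to compounds together with rosiglitazone at 50 nM final, with the beta-lactamase readout taken in the same wells.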
# [6] = qHTS assay for small molecule agonists of the antioxidant response element (ARE) signaling pathway (AID 743202; active = well fitted activation curve with a large enough effect in the signal ratio in the repeat runs, not every such curve was filed as active; the % refers to the signal ratio)
# Outline: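 Quantitative high-throughput format in HepG2 cells bearing an integrated ARE-beta-lactamase reporter. Compound exposure lasted 16 h at 37 C, and fluorescence was read 2 h after adding LiveBLAzer B/G substrate at room temperature.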
# [7] = qHTS assay for small molecule agonists of the antioxidant response element (ARE) signaling pathway - cell viability counter screen (AID 743203; calls by dose curve; note: nearly all actives have a fitted effect of over 55% in size)
# Outline: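 HepG2 cells carrying ARE-driven beta-lactamase; 2,000 cells/well; 5 hrs plating; compound pinned from DMSO; 16 hrs 37C/5% CO2; CellTiter-Glo added; 30 min RT; luminescence.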
# [8] = qHTS assay for small molecule activators of the heat shock response signaling pathway - cell viability counter screen (AID 743209); note: nearly all actives have a fitted effect of over 50% in size
# Outline: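 Luminescence from CellTiter-Glo, added after the beta-lactamase FRET read, gave the viability signal. Cells were HSE-bla HeLa treated with DMSO-dissolved compounds for 5 h at 37 C following overnight plating.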
# [9] = qHTS assay for small molecule activators of the heat shock response signaling pathway (AID 743210; active = well fitted activation curve with a large enough effect in the signal ratio in the repeat runs, with a control signal flat, not every such curve was filed as active; the % refers to the signal ratio;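 note: HeLa cells with beta-lactamase reporter driven by heat shock elements; series mostly up to about 63 µM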)
# Outline: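 HeLa HSE-bla cells, overnight plating; cpd in DMSO 5 h, 37 C; LiveBLAzer B/G FRET substrate 2.5 h RT; fluorescence intensity read.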
# [10] = qHTS assay to identify small molecule agonists of the peroxisome proliferator-activated receptor delta (PPARd) signaling pathway - cell viability counter screen (AID 743211); note: nearly all actives have a fitted effect of over 55% in size; note: potency is the fitted concentration of half-maximal effect
# Outline: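 PPARd-bla HEK293H cells (UAS-beta-lactamase reporter) were treated with compounds for 17 h at 37 C. Viability was then read in the same wells by CellTiter-Glo luminescence after 30 min at room temperature.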
# [11] = target: Peroxisome proliferator-activated receptor delta (Homo sapiens) (UniProt Q03181); test: qHTS assay to identify small molecule agonists of the peroxisome proliferator-activated receptor delta (PPARd) signaling pathway (AID 743212; calls by dose curve)
# Chain of Peroxisome proliferator-activated receptor delta (Homo sapiens) (Q03181 whole entry, looked up): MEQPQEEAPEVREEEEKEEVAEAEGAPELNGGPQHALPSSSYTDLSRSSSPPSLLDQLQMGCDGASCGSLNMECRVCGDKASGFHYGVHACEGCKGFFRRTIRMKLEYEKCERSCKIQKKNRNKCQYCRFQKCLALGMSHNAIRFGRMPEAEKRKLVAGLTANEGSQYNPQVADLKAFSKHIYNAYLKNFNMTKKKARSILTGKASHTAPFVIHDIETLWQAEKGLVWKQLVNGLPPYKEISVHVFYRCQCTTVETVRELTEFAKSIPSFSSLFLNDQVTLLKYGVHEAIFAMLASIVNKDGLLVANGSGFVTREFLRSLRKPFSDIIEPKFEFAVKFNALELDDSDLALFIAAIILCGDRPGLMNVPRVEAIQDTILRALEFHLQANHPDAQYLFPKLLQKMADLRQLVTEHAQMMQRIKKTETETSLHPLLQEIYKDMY
# Outline: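 HEK293H PPARd-bla cells; 5 h preincubation 37 C/5% CO2; compound (DMSO) 37 C; LiveBLAzer B/G FRET substrate 2 h RT; fluorescence intensity.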
# [12] = qHTS assay to identify small molecule antagonists of the peroxisome proliferator-activated receptor delta (PPARd) signaling pathway - cell viability counter screen (AID 743213); note: nearly all actives have a fitted effect of over 50% in size; note: potency is the fitted concentration of half-maximal effect
# Outline: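 PPARd-bla HEK293H cells (3000/well) got compound plus 300 nM L165041 agonist for 17 h at 37 C. Viability in the same wells came from CellTiter-Glo luminescence after 30 min at room temperature.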
# [13] = target: Peroxisome proliferator-activated receptor delta (Homo sapiens) (UniProt Q03181); test: qHTS assay to identify small molecule antagonists of the peroxisome proliferator-activated receptor delta (PPARd) signaling pathway (AID 743215; active = well fitted inhibition curve with a large enough effect in the signal ratio in the repeat runs, not every such curve was filed as active; the % refers to the signal ratio;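 note: cells stimulated with agonist L165041 at 300 nM final during compound exposure; series mostly up to about 62 µM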)
# Outline: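 Read-out is beta-lactamase FRET fluorescence, measured 2 h after substrate addition at room temperature. Beforehand, UAS-bla HEK293H cells carrying the PPARd reporter were exposed to compounds with L165041 at 300 nM final for 17 h at 37 C.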
# [14] = qHTS assay to identify small molecule agonists of the farnesoid-X-receptor (FXR) signaling pathway - cell viability counter screen (AID 743218); note: nearly all actives have a fitted effect of over 45% in size
# Outline: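 HEK 293T FXR-bla cells; 5 h pre-incubation, 16 h compound exposure at 37 C; LiveBLAzer substrate 2 h RT, then CellTiter-Glo 30 min RT, luminescence.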
# [15] = target: Bile acid receptor (Homo sapiens) (UniProt Q96RI1); test: qHTS assay to identify small molecule agonists of the farnesoid-X-receptor (FXR) signaling pathway (AID 743220; active = well fitted activation curve with a large enough effect in the signal ratio in the repeat runs, not every such curve was filed as active; the % refers to the signal ratio)
# Chain of Bile acid receptor (Homo sapiens) (Q96RI1 whole entry, looked up): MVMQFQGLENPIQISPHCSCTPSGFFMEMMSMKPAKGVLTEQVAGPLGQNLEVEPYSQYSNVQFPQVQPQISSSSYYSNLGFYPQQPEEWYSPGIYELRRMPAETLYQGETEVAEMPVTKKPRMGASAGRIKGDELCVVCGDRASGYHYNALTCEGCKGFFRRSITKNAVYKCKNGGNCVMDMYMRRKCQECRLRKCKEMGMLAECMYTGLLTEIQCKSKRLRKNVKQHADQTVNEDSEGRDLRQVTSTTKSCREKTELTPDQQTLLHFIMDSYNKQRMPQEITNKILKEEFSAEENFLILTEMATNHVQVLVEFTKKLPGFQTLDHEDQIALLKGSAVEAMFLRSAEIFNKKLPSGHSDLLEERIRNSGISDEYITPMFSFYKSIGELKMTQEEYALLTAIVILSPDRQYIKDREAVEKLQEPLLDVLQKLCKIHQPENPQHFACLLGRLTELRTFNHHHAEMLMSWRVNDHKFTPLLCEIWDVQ
# Outline: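 Beta-lactamase reporter under UAS control in GeneBLAzer FXR HEK 293T cells (5000/well) measured with LiveBLAzer FRET substrate after 2 h at room temperature. Compound exposure lasted 16 h at 37C.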
# [16] = qHTS assay to identify small molecule antagonists of the farnesoid-X-receptor (FXR) signaling pathway - cell viability counter screen (AID 743221; active = well fitted cell-killing curve with a large enough effect in the repeat runs, not every such curve was filed as active; note: nearly all actives have a fitted effect of over 50% in size)
# Outline: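 FXR-UAS-bla HEK 293T cells were treated with test compounds plus chenodeoxycholic acid (50 uM final) for 16 h at 37 C. Cell viability in the same wells was then read as CellTiter-Glo luminescence after 30 min at room temperature.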
# [17] = target: Vitamin D3 receptor (Homo sapiens) (UniProt P11473); test: qHTS assay to identify small molecule agonists of the vitamin D receptor (VDR) signaling pathway (AID 743222; calls by dose curve)
# Chain of Vitamin D3 receptor (Homo sapiens) (P11473 whole entry, looked up): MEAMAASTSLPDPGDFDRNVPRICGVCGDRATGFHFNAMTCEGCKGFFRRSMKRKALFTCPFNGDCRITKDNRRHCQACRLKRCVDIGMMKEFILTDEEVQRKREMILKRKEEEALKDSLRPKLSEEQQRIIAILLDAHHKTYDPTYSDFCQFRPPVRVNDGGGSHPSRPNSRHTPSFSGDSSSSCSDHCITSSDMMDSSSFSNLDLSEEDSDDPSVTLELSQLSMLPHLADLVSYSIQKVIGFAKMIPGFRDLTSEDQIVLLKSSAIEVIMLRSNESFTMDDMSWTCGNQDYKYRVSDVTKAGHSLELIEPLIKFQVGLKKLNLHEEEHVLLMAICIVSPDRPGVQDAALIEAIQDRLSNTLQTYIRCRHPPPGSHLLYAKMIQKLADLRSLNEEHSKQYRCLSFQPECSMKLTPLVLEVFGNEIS
# Outline: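 VDR-bla cells, 2,000/well; 4 h preincubation 37C; cpd (DMSO) 16 h; LiveBLAzer B/G substrate 2 h RT; fluorescence intensity read.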
# [18] = target: Vitamin D3 receptor (Homo sapiens) (UniProt P11473); test: qHTS assay to identify small molecule antagonists of the vitamin D receptor (VDR) signaling pathway (AID 743223; active = well fitted inhibition curve with a large enough effect in the signal ratio in the repeat runs, not every such curve was filed as active; the % refers to the signal ratio)
# Outline: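 VDR-bla cells were plated, incubated 4 h at 37C, then given compound and 1alpha,25-dihydroxyvitamin D3 (3 nM final). After 16 h at 37C, LiveBLAzer B/G FRET substrate was added for 2 h at room temperature and fluorescence read.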
# [19] = target: Bile acid receptor (Homo sapiens) (UniProt Q96RI1); test: qHTS assay to identify small molecule antagonists of the farnesoid-X-receptor (FXR) signaling pathway (AID 743217; active = well fitted inhibition curve with a large enough effect in the signal ratio in the repeat runs, not every such curve was filed as active; the % refers to the signal ratio; note: potency is the fitted concentration of half-maximal effect)
# Outline: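 HEK 293T FXR-UAS-bla, 5000 cells/well; compound + CDCA 50 uM final; 16 h, 37 °C; B/G FRET substrate 2 h RT; fluorescence.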
SMILES,Potency [1],Potency [2],Potency [3],Potency [4],Potency [5],Potency [6],Potency [7],Potency [8],Potency [9],Potency [10],Potency [11],Potency [12],Potency [13],Potency [14],Potency [15],Potency [16],Potency [17],outcome [18],Potency [19]
O=CC1CC=CCC1 (stereo unspecified),inactive,inactive,inactive,inactive,inactive,inactive,inactive,inactive,inactive,inactive,inactive,inactive,inactive,inactive,inactive,inactive,inactive,inactive,–
C1CCCNCCC1,inactive,inactive,inactive,inactive,inactive,inactive,inactive,–,inactive,inactive,inactive,–,–,–,–,–,–,–,inactive
Nc1ncn([C@H]2C[C@H](O)[C@@H](CO)O2)c(=O)n1,inactive,inactive,inactive,inactive,inactive,inactive,–,inactive,–,–,–,inactive,–,–,inactive,inactive,inactive,inactive,10.6 µM (active)
O=C(O)c1ccccc1Cl,inactive,inactive,inactive,inactive,inactive,inactive,inactive,inactive,inactive,–,inactive,inactive,–,–,inactive,inactive,inactive,inactive,inactive
CCCCCCCCCCCCCCCCOS(=O)(=O)O,inactive,inactive,inactive,inactive,inactive,–,–,inactive,–,–,–,–,–,inactive,inactive,inactive,inactive,inactive,–
COc1ccc(-c2nc3ccc(C4=NNC(=O)CC4C)cc3[nH]2)cc1 (stereo unspecified),inactive,11.9 µM (active),inactive,inactive,inactive,inactive,inactive,inactive,inactive,–,inactive,–,–,–,inactive,inactive,inactive,inactive,29.8 µM (active)
CCOC(=O)COC(=O)c1cc(Oc2ccc(C(F)(F)F)cc2Cl)ccc1[N+](=O)[O-],inactive,inactive,inactive,inactive,inactive,–,inactive,inactive,–,inactive,–,inactive,–,inactive,–,inactive,inactive,inactive,inactive
CCN(CC)c1ccc2c(-c3ccccc3C(=O)O)c3ccc(=[N+](CC)CC)cc-3oc2c1,8.63 µM (active),inactive,9.69 µM (active),inactive,inactive,–,–,inactive,inactive,inactive,–,inactive,–,–,–,inactive,inactive,–,inactive
COc1ccc(S(=O)(=O)N2C(=O)[C@@](c3ccccc3OC)(N3C[C@H](O)C[C@H]3C(=O)N(C)C)c3cc(Cl)ccc32)c(OC)c1,30.6 µM (active),inactive,30.6 µM (active),inactive,–,–,–,inactive,inactive,–,–,–,inactive,inactive,–,–,inactive,–,–
C/C=C/C=C/CO,inactive,inactive,inactive,inactive,–,–,inactive,inactive,inactive,inactive,–,inactive,–,inactive,inactive,inactive,inactive,inactive,inactive
CCCn1cnc2c1c(=O)n(CCCCC(C)=O)c(=O)n2C,inactive,inactive,inactive,inactive,inactive,inactive,inactive,inactive,inactive,–,inactive,inactive,inactive,inactive,inactive,inactive,inactive,inactive,inactive
CN(Cc1ccc(C(C)(C)C)cc1)Cc1cccc2ccccc12,inactive,inactive,inactive,inactive,–,inactive,inactive,inactive,inactive,29.8 µM (active),–,23.7 µM (active),inactive,–,inactive,–,inactive,inactive,–
